CHO-K1 Ca ag – counter-screen for M1 agonists: effect in parental CHO-K1 cells. Fluo-8 calcium fluorescence; scaled to maximal ATP response, vehicle zero. activation, % at 3 µM. 360,000 compounds, 0.48% hits. AID 602248, 2012; in the data active means activation above about 15%;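 further: untransfected CHO-K1 host cells lacking M1 receptor as counterscreen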
M1 PAM – human M1 muscarinic receptor positive allosteric modulators, primary screen, CHO-K1 cells, Fluo-8 calcium fluorescence, 1536-well; CHO-K1 hM1, ACh EC20; 0% = ACh EC20, 100% = maximal ACh; Muscarinic acetylcholine receptor M1 (Homo sapiens), P11229; activation, % at 3 µM; 360,000 compounds, 0.088% hits; AID 588819, 2011; in the data active means activation above about 19%, passing the limit was not always enough
Target sequence (P11229 whole entry, looked up): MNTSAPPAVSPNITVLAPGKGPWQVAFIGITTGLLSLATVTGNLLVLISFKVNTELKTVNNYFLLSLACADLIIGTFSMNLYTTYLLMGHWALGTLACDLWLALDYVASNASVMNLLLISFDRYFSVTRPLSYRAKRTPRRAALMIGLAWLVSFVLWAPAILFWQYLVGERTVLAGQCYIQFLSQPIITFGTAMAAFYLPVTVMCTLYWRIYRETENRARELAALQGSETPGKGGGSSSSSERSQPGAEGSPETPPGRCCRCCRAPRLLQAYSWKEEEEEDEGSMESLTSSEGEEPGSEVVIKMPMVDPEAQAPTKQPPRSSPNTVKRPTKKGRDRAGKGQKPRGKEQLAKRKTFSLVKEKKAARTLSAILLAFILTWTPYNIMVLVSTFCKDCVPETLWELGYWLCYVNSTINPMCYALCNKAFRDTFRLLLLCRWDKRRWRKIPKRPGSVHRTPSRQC
M1 ag – human M1 muscarinic receptor agonists, primary screen, Fluo-8 calcium fluorescence, CHO-K1 cells, HTS; CHO-K1 hM1, agonist mode; 0% DMSO, 100% acetylcholine EC100; 360,000 compounds, 0.33% hits; activation, % at 3 µM; Muscarinic acetylcholine receptor M1 (Homo sapiens), P11229;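 active means activation above the run's mean compound activation plus 3 SD, cut at about 16% in these data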;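 further: peak over basal fluorescence ratio within a 140 s kinetic read after compound addition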
CHO-K1 Ca antag – M1 antagonist counterscreen hit in parental CHO-K1 cells. 360,000 compounds, 0.6% hits. inhibition, % at 3 µM. ATP-induced calcium, Fluo-8 fluorescence;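 active means inhibition above a per-plate cutoff, the plate's mean sample inhibition plus 3 SD, cut at about 24% in these data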;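 further: 0% = DMSO plus EC80 ATP and 100% = DMSO alone without ATP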
M1 PAM parental – nonselective calcium activators in parental CHO-K1 cells, primary screen, counter-screen for M1 PAM project, cell-based, Fluo-8 calcium fluorescence, full deck, 1536-well | ATP EC20; 0% at ATP EC20, 100% at ATP max | activation, % at 3 µM | 360,000 compounds, 0.02% hits | AID 602247, 2012;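 active means activation above the run cutoff, the mean activation of all test compounds plus 3 SD, cut at about 40% in these data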;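 further: peak over basal fluorescence ratio in a 140 s read after ATP addition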
M1 antag – human M1 muscarinic receptor antagonists, primary screen, CHO-K1 cells, Fluo-8 calcium fluorescence, 1536-well; Muscarinic acetylcholine receptor M1 (Homo sapiens), P11229; CHO-K1 hM1, ACh EC80 antagonist; inhibition, % at 3 µM; 360,000 compounds, 1.3% hits; AID 588852, 2011;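 active means percent inhibition above its own plate's cutoff, namely the mean of that plate's compound wells plus 3 SD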;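 further: peak over basal fluorescence ratio during 140 s after agonist addition; 0% = ACh EC80 plus DMSO and 100% = DMSO alone without agonist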
An asterisk follows results filed as active; nt = no result given. Most compounds without a hit are left out; they make up all but 2.4% or so of the library.

SMILES	CHO-K1 Ca ag	M1 PAM	M1 ag	CHO-K1 Ca antag	M1 PAM parental	M1 antag
COc1ccc(CNC(=O)c2cccc3c(-c4cccc(C(N)=O)c4)coc23)cc1OC	10.9	-19.3	5.5	25.9*	-14.0	38.8*
CO/N=C/CC(=O)Nc1ccc(F)cc1F	0.1	2.8	-1.6	-24.6	21.4	-30.1
Nc1nc(N)c(Br)c(Nc2ccc(Cl)c(Cl)c2)n1	0.2	3.1	5.9	-15.7	3.1	-2.1
CN1N=C2c3ccccc3CCCC2C1c1ccc(F)cc1 (stereo not given)	0.0	-0.2	-4.2	-12.2	13.0	-1.9
COc1ccc(/C=N/NC(=O)CNc2n[nH]c(=O)[nH]c2=O)cc1OC	-0.2	-9.3	-4.2	26.9*	-8.4	15.8
COc1ccc(N2CCN(C(=O)c3ccc(COc4ccc([N+](=O)[O-])cc4)o3)CC2)cc1	13.7	-14.8	0.2	-1.5	-8.7	29.6*
CCc1c(C#N)c(SCCC(=O)Nc2cccc(OC)c2)nc2c1C(=O)CC(C)(C)C2	4.4	-11.1	-0.8	1.1	18.1	13.7
CCN1CCN(CCCN(Cc2ccco2)C(=S)Nc2cccc(Cl)c2C)CC1	0.0	-11.3	-8.2	-0.1	-6.1	18.0
COCc1c(C(=O)OCC(=O)N2c3ccccc3NC(=O)C2(C)C)oc2ccccc12	4.3	-9.0	0.2	30.0*	-3.9	16.2
CCOc1ccccc1NC(=S)NCC1CCCO1 (stereo not given)	3.6	2.5	-5.8	-5.1	17.9	-2.4
COc1cc(OC)cc(C(=O)N2CCN(C3CCC(C)CC3)CC2)c1 (stereo not given)	0.2	-20.3	-8.1	0.3	-10.9	31.5*
O=C(NCCCN1CCOCC1)c1ccc2c(c1)N(Cc1c(F)cccc1Cl)C(=O)CS2	1.8	-33.4	-11.4	-0.8	-12.9	99.6*
COc1cc(CNCCNC(=O)c2nonc2N)ccc1OCc1ccc(Cl)nc1	19.9*	14.6	-10.7	-7.9	24.1	-0.2
CCCn1c(SCC(=O)c2[nH]c(C)c(C(C)=O)c2C)n[nH]c1=O	0.9	1.9	-3.2	-12.1	12.4	-1.5
CSCC[C@H](NC(=O)OC(C)(C)C)c1nnc(SCC(=O)Nc2ccc(C)cc2C)o1	3.2	3.1	-2.5	-9.0	15.3	-4.2
O=c1ccnc(Nc2ccc3c(c2)OCCO3)[nH]1	1.0	4.0	-2.8	-21.6	28.7	-7.8
C/C(=N\NC(N)=S)c1ccc(-n2ccnc2)cc1	1.2	28.8*	-1.7	-9.5	7.1	-0.4
CC1(C(=O)NS(=O)(=O)c2ccccc2Cl)CCN1C(=O)Cc1cccc2ccccc12 (stereo not given)	0.3	-2.9	-1.3	0.4	15.7	18.3
Cc1ccc(OCC(=O)Nc2cc(S(=O)(=O)N3CCCCC3)ccc2N2CCN(C)CC2)c(C)c1	0.3	-8.9	-8.0	-8.1	-1.1	6.9
CSc1nc(-c2ccccc2)nc(NC(C)=O)c1C(C)=O	0.1	6.8	-4.1	-10.8	8.5	-5.8
CCC(=O)/C=C1\Sc2ccc(OC)cc2N1CC	-1.1	6.5	-3.6	9.0	0.1	2.5
OC(CCN1CC2CCC(CC2)C1)(Cc1ccccc1)c1ccco1 (stereo not given)	-0.3	-28.2	-6.3	-6.1	2.7	85.5*
CC(=O)N1CCN(Cc2nc3cc(NC(=O)c4ccccc4)ccc3n2C)CC1	0.5	-5.1	-1.2	8.9	-3.0	-5.2
COc1ccc(C(=O)OCCN2CCCCC2)cc1	0.1	9.2	-14.1	-1.5	10.6	-8.0
CCOC(=O)C1CCCN(C(=O)CCn2nc(-c3ccccc3)ccc2=O)C1 (stereo not given)	-0.4	-3.9	10.6	24.0*	-11.1	1.8
SMILES	CHO-K1 Ca ag	M1 PAM	M1 ag	CHO-K1 Ca antag	M1 PAM parental	M1 antag
Cc1ccccc1-n1c(SCC(=O)NCc2cccs2)nc2ccccc2c1=O	1.0	8.6	-5.8	-8.4	20.8	-5.8
CC(C)C(NC(=O)c1ccc(C(C)(C)C)cc1)C(=O)NCc1ccccn1 (stereo not given)	0.2	-30.3	-8.2	-7.6	-15.2	54.5*
CCCCCn1c(CN2CC(C)OC(C)C2)nc2c1c(=O)n(C)c(=O)n2C (stereo not given)	-0.1	5.6	4.3	23.8*	-7.5	-0.8
CCN(C(=O)COn1nnc2ccc(S(=O)(=O)N(C)C)cc21)C1CCS(=O)(=O)C1 (stereo not given)	0.9	19.0	-6.2	-20.1	11.4	-21.9
CCOC(=O)C1CCCN(CCc2ccccc2)C1 (stereo not given)	0.5	-11.7	18.3*	-5.1	6.3	48.8*
C[C@@H]1CN([C@@H](C)CO)C(=O)c2ccccc2-c2ccccc2CO[C@@H]1CN(C)S(=O)(=O)c1ccc(C(F)(F)F)cc1	0.5	9.9	-6.4	-9.9	28.4	-13.1
Cc1ccc(NC(=O)c2cc([N+](=O)[O-])ccc2N2CCOCC2)cc1C	-0.3	6.8	-4.8	8.4	-13.1	-5.4
CC1(C)CC(NS(=O)(=O)c2ccc(C(C)(C)C)cc2)CC(C)(C)N1	0.6	-0.9	-0.6	-8.6	9.9	4.6
C=C(C)CNC(=S)N/N=C(\C)c1ccc(-n2ccnc2)cc1	5.2	-1.8	-2.4	-19.2	11.8	-4.4
Cc1ccc(C)[n+](CC(=O)c2ccc(-c3ccccc3)cc2)c1	0.3	-34.5	-15.8	11.7	17.2	43.6*
C/C(=N\NC(=O)OC(C)(C)C)c1ccc(-n2ccnc2)cc1	0.9	-2.2	0.3	-1.1	-5.0	9.2
COc1cccc(CN2CCCC(C(=O)Nc3ccc(-c4cscn4)cc3)C2)c1 (stereo not given)	4.7	-19.6	-2.8	-4.4	-3.0	34.6*
CC(C)(C)OC(=O)NC1CC2CCCC(C1)N2Cc1ccccc1 (stereo not given)	0.3	-30.3	-8.7	-12.8	13.2	98.5*
CCCC(=O)N1CCCC(c2cc(C(=O)Nc3ccccc3)no2)C1 (stereo not given)	-0.2	2.4	-8.2	23.8*	-15.2	-8.8
CCN(CC)CCC(=O)N1c2ccccc2Sc2ccc(Cl)cc21	0.7	-26.4	-7.1	1.6	12.2	100.5*
CC(=O)Nc1ccc(Sc2ncccc2C(=O)Nc2ccc(F)cc2)cn1	36.8*	-24.0	68.8*	12.0	-14.7	52.1*
COc1ccc([C@H]2CC(=O)C=C(c3ccc(CNC(=O)OC(C)(C)C)cc3)C2)cc1	8.8	-23.0	-3.8	1.4	-18.5	33.5*
Cc1ccc(N(C)S(=O)(=O)c2csc(C(N)=O)c2)cc1C	3.2	4.1	-3.0	-8.9	16.3	-9.4

Compound activity: PubChem BioAssay, The Scripps Research Institute Molecular Screening Center
